{"source": "PubChem BioAssay (EPA / NIEHS)", "note": "Active and inactive are the calls of the source. The calls were made as follows: active = hit-call score of the fitted dose curve at least 0.9, where 1 is the maximum; inactive = score below 0.9.", "data": [{"read-out": "Bcl-2 (BID) gene, BID (gene 637)", "assay": "LTEA_HepaRG_BID: Life Technologies and Expression Analysis (LTEA) Assay for Bcl-2 (BID) gene using HepaRG (AID 2283476)", "conditions": "mRNA level, 48 h; actives raise or lower the signal", "procedure": "LTEA_HepaRG is a cell based, multiplexed-readout assay that uses HepaRG, a human liver cell line, with measurements taken at 48 hours after chemical dosing on a 96-well plate.LTEA_HepaRG_BID is one of 102 assay component(s) measured in the LTEA HepaRG cell culture assay. It is a marker of Cell proliferation, survival, death.Data from the assay component LTEA_HepaRG_BID was analyzed into 1 endpoint. This assay endpoint, LTEA_HepaRG_BID, was analyzed with bidirectional fitting relative to DMSO as the negative control and baseline of activity. Using a type of inducible reporter, measures of mRNA induction for gain or loss-of-signal activity can be used to understand regulation of transcription factor activity. To generalize the intended target to other relatable targets, this assay endpoint is annotated to the cell cycle intended target family, where the subfamily is Cell proliferation, survival, death.\nA total of 1060 chemcials from the ToxCast library were tested in eight-point concentration-response experiments. Cell culture and cytotoxicity assays were conducted at Thermo Fisher Scientific's Custom Services facility (Madison, WI). A single lot of human HepaRG cells (Thermo Fisher Scientific, Frederick, MD) was used for the cell culture experiments. 96-well format collagen type I coated plates of human HepaRG cells were prepared using established methods. Briefly, cryopreserved HepaRG cells were thawed, plated at a density of approximately 100,000 cells/well in HepaRG Thaw, Plate, and General Purpose media (HPRG770, Thermo Fisher Scientific), and incubated for 48 hours. 0.5% DMSO was selected as vehicle control to balance the requisite need of DMSO in HepaRG cultures to maintain differentiation (for example, baseline metabolism, proportions of hepatocytes vs. cholangiocytes), while enabling further hepatic receptor pathway activation (for example, PXR and CAR) in response to chemical exposure. 48 hours after plating, the culture medium was replaced with HepaRG Serum-Free Incudtion Media. Cells were exposed to each test chemical in duplicate and maintained in CO2 incubators for another 48 hours. Chemical plates were thawed to room temperature and 200x concentrations of treatment groups were prepared. 8-point conentration-reponse curves were made with the highest exposure at 100 uM, followed by half-log dilutions, all in 0.5% DMSO. Each test plate contained variouse controls, induction positive controls (1mM phenobarbital), cytotoxicity positive controls ([…] aflatoxin B1), vehicle controls (0.5% DMSO), and total lysis controls (0.5% DMSO). Cell morphology images were taken using an Essen IncuCyte FLR automated microscope, with six 96-well plates imaged in about 24 minutes. Images were captured and exported and JPEG files. Spent culture media was transfered to black-well plates for the LDH assay, and remaining media was sorted at -80 C for later use. Cells were treated with RLT buffer and frozen until shipped for gene expression analysis. Total RNA was isolated from the cell suspension in 75 uL of Buffer RLT (Qiagen, Germantown, MD 20874) by Quintiles/Expression Analysis (Durham, NC) using a custom isolation procedure. Total RNA from each plate well was transferred to a preamplification plate. Fluidigm's 96.96 Dynamic ArrayTM (Fluidigm, Amsterdam, the Netherlands) technology was used for gene expression analyses by quantitative reverse transcription polymerase chain reaction (qRT-PCR, performed by Quintiles/Expression Analysis, Durham, NC)89. Standard TaqManTM Assays (Applied Biosystems/ThermoFisher Scientific, Foster City, CA) were used to assess the expression of 93 genes selected based on their selectivity and sensitivity to important hepatic receptors known to be modulated by environmental chemicals; importance in human hepatocyte functionality; and hepatotoxicity. […]", "values": [{"smiles": "CC(=O)N1CCN(c2ccc(OC[C@H]3CO[C@](Cn4ccnc4)(c4ccc(Cl)cc4Cl)O3)cc2)CC1", "outcome": "inactive"}, {"smiles": "CCCCCCCCCCCCO", "outcome": "inactive"}, {"smiles": "c1ccc2n[nH]nc2c1", "outcome": "inactive"}, {"smiles": "COc1ccc2cc(S(=O)(=O)N[C@H](CC(=O)N[C@H](Cc3ccc(CN4[C@H](C)CCC[C@@H]4C)cc3)C(=O)N(C)C(C)C)c3ccc4c(c3)OCO4)ccc2c1", "AC50": "21.6 µM (active)"}, {"smiles": "Cc1cc2c(cc1C(F)(F)F)N(C(=O)Nc1ccc(Oc3cccnc3C)nc1)CC2", "AC50": "75 µM (active)"}, {"smiles": "CN(C)c1ccc(C(=C2C=CC(=[N+](C)C)C=C2)c2ccc(N(C)C)cc2)cc1", "outcome": "inactive"}, {"smiles": "CCN(Cc1cccnc1)C(=O)c1cccc(Cl)c1[C@]1(C)C(=O)N(Cc2ccc(OC)cc2OC)c2ccc(Cl)cc21", "outcome": "inactive"}, {"smiles": "OCCO", "outcome": "inactive"}, {"smiles": "Cc1cn([C@H]2C[C@H](N=[N+]=[N-])[C@@H](CO)O2)c(=O)[nH]c1=O", "outcome": "inactive"}, {"smiles": "O=C1O[C@H]([C@@H](O)CO)C(O)=C1O", "outcome": "inactive"}, {"smiles": "CC[C@H](NC(=O)c1cc(F)ccc1NS(=O)(=O)c1cccc2cccnc12)c1ccccc1", "outcome": "inactive"}, {"smiles": "O=C(O)c1ccccc1-n1cc(C(=O)O)c(=O)c2cc(Nc3c(F)cc(F)cc3Cl)c(Cl)cc21", "AC50": "0.01 µM (active)"}, {"smiles": "NCc1cccc(C2CCN(C(=O)c3ccc(C#Cc4ccccc4F)o3)CC2)c1", "AC50": "79.9 µM (active)"}, {"smiles": "CCCCCCCCCCCO", "outcome": "inactive"}, {"smiles": "CCCCCCCCN(C)CCCCCCCC", "outcome": "inactive"}, {"smiles": "CC(C)(O)c1ccc(CNC(=O)c2cccnc2Oc2ccc3nonc3c2)cc1", "outcome": "inactive"}, {"smiles": "CC(C)(c1cc(Br)c(O)c(Br)c1)c1cc(Br)c(O)c(Br)c1", "outcome": "inactive"}, {"smiles": "CCCCCCCCOC(=O)c1cc(O)c(O)c(O)c1", "outcome": "inactive"}, {"smiles": "CCO[Si](CCCNC(N)=O)(OCC)OCC", "outcome": "inactive"}, {"smiles": "Cc1occc1C(=O)Nc1ccc(C(=O)N2CCC(F)(F)/C(=C\\C(=O)N3CCC(N4CCCCC4)CC3)c3ccccc32)cc1", "outcome": "inactive"}, {"smiles": "Cc1cccc2ccccc12", "outcome": "inactive"}, {"smiles": "CCCCOC(=O)c1ccc(O)cc1", "outcome": "inactive"}, {"smiles": "Cc1cc(F)ccc1-c1cc(N2CC[C@@H](O)[C@H]2CO)ncc1N(C)C(=O)C(C)(C)c1cc(C(F)(F)F)cc(C(F)(F)F)c1", "outcome": "inactive"}, {"smiles": "CCOC(=O)O[C@H](C)OC(=O)c1ccc2c(c1)cc(C(=O)NC1CCN(C(C)C)CC1)n2Cc1cc(-c2ccc(Cl)s2)on1", "outcome": "inactive"}, {"smiles": "c1ccc(C[n+]2cccc3ccccc32)cc1", "outcome": "inactive"}, {"smiles": "O=C(OCCCCCCOC(=O)c1ccccc1)c1ccccc1", "outcome": "inactive"}, {"smiles": "Clc1ccccc1C(c1ccccc1)(c1ccccc1)n1ccnc1", "outcome": "inactive"}, {"smiles": "CC[C@@H]1C[C@H](N(Cc2cc(C(F)(F)F)cc(C(F)(F)F)c2)C(C)=O)c2cc(C(F)(F)F)ccc2N1C(=O)OC(C)C", "outcome": "inactive"}, {"smiles": "COCC(C)OCC(C)OCC(C)O", "note": "(stereo not given)", "outcome": "inactive"}, {"smiles": "Cc1c2ccccc2c(C)c2c1ccc1ccccc12", "outcome": "inactive"}, {"smiles": "CC/C(=C(/CC)c1ccc(O)cc1)c1ccc(O)cc1", "outcome": "inactive"}, {"smiles": "c1ccc2ccccc2c1", "outcome": "inactive"}, {"smiles": "CCCCCCCC[Si](OCC)(OCC)OCC", "outcome": "inactive"}, {"smiles": "O=C(O)Cc1cc(I)c(Oc2ccc(O)c(I)c2)c(I)c1", "outcome": "inactive"}, {"smiles": "OC12N=C(c3ccccc3)SC1Cc1cc(Cl)ccc12", "note": "(stereo not given)", "outcome": "inactive"}, {"smiles": "CN1C(=O)CC[C@H]1c1cccnc1", "outcome": "inactive"}, {"smiles": "Cc1ccc(C(C)C)cc1", "outcome": "inactive"}, {"smiles": "CCCOC(=O)c1cc(O)c(O)c(O)c1", "outcome": "inactive"}, {"smiles": "O=C1CCC(C2CCCCC2)CC1", "outcome": "inactive"}, {"smiles": "NC(=O)c1nc(-c2cccc(-c3cc(F)ccc3OCC(F)(F)C(F)(F)F)c2)n[nH]1", "outcome": "inactive"}]}]}
